The target of assay [1] is Cytochrome P450 1A2 (Homo sapiens) (UniProt P05177). In words: p450-cyp1a2 (AID 410; calls by dose curve). The method, boiled down:
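20nM CYP1A2 with 100uM Luciferin-ME (at Km) in 100mM KPO4; compound preincubated 10 min, NADPH regeneration added, 60 min at room temperature. Luciferin quantified by luminescence after detection reagent; normalized to 57 uM furafylline.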

Assay [2] concerns the target Glucocorticoid receptor (Homo sapiens) (UniProt P04150). In words: GR-GFP Redistribution (AID 450;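 active means compounds whose dose series gives a full or clear partial fitted curve of increased nuclear translocation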; further: potency means the concentration at half of the fitted maximal effect). As to conditions: U2OS GR-GFP nuclear translocation, laser cytometry, 2 h.
The target is the same in assay [3]. In words: GR-EFC Redistribution (AID 451; calls by dose curve; further: potency means the concentration at half of the fitted maximal effect). As to conditions: CHO-K1 GR-EFC translocation, beta-gal luminescence, 2 h. The method, boiled down:
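CHO-K1 cells expressing nuclear EA and GR-ED fragments of b-gal; compounds titrated up to 46 uM final, 2 h at 37 C. GR nuclear translocation read as complemented b-gal luminescence after 1 h RT detection.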

In assay [4] the target is Mitogen-activated protein kinase 10 (Mus musculus) (UniProt Q61831). The assay is described as follows: JNK3 AlphaScreen Assay (AID 530; active means well fitted curve in either direction with a large enough effect, not every such curve was filed as active;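 further: kinase came from lysate of stimulated human HepG2 cells; signal reports phosphorylation of biotinylated GST-cJun 1-79 at Ser73 with 10 µM ATP; on the % scale 0 is the no-effect control and ±100 the full control effect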). A digest of the protocol: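 Pre-activated (IL-1β/TNFα) JNK3 in HepG2 lysates phosphorylates biotin-GST-cJun(1-79), 10 uM ATP; anti-phospho-cJun(Ser73) AlphaScreen read at room temperature, pH 7.6 Tris buffer. Compounds pre-incubated 15 min as titrations.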
For orientation: In Alpha technology, singlet oxygen from a donor bead excites a nearby acceptor bead.

The target in assay [5] is Cytochrome P450 2C9 (Homo sapiens) (UniProt P11712). In words: qHTS Assay for Inhibitors and Substrates of Cytochrome P450 2C9 (AID 883). Further: on the % scale 0 is the no-effect control and ±100 the full control effect; nearly all actives have a fitted effect of over 60% in size. The method, boiled down: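 10nM CYP2C9 + 100uM Luciferin-H (=KM), 25mM KPO4; cpd 10 min 37C; NADPH regen, 60 min 37C; stop/detect with P450 Glo-Buffer 20 min; luminescence. Norm. to 57uM sulphaphenazole as full inhibition.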
For orientation: Quantitative high-throughput screening tests each substance at several concentrations.

Assay [6] addresses Cytochrome P450 2D6 (Homo sapiens) (UniProt P10635). In words: qHTS Assay for Inhibitors and Substrates of Cytochrome P450 2D6 (AID 891).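 Further: luciferin methyl ether substrate demethylated by CYP2D6 with NADPH regeneration; on the % scale 0 is the no-effect control and ±100 the full control effect; nearly all actives have a fitted effect of over 60% in size.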 A digest of the protocol: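 Human CYP2D6 (5 nM) with 30 uM Luciferin-ME EGE (at Km) in 100 mM KPO4, compound preincubated 10 min, then NADPH regeneration system for 60 min at room temperature. Luciferin read by luminescence; normalized to 1.43 uM quinidine.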

Assay [7] deals with Cytochrome P450 2C19 (Homo sapiens) (UniProt P33261). In words: qHTS Assay for Inhibitors and Substrates of Cytochrome P450 2C19 (AID 899). Further: nearly all actives have a fitted effect of over 60% in size. Further: potency means the concentration at half of the fitted maximal effect. A digest of the protocol: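 Luminescent read-out of luciferin formed from Luciferin-H EGE (10uM, equal to KM). Enzyme 5nM in 50mM KPO4; compound added, 10 min at 37C, then NADPH regenerating system for 60 min at 37C. Full inhibition defined by 57uM ketoconazole.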

Assay [8] can be described thus: Stat Signaling Pathway (AID 446; active means well fitted curve in either direction with a large enough effect, not every such curve was filed as active;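 further: ME-180 cervical cancer cells given 40 pM IL-6 alongside compound; SIE-controlled beta-lactamase reporter measured as 460/530 nm FRET emission ratio; on the % scale 0 is the no-effect control and ±100 the full control effect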). A digest of the protocol: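 ME-180 cells carrying a SIE-driven beta-lactamase reporter are stimulated with 40 pM IL-6 for 5 h at 37C in the presence of compound. The 460/530 nm FRET substrate ratio is read after 2.5 h at RT. Data are normalised to 300 pM IL-6 and to 125 nM JAK inhibitor controls.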
Assay [9] addresses 3',5'-cyclic-AMP phosphodiesterase 4B (Homo sapiens) (UniProt Q07343). In words: qHTS Assay for Inhibitors of PDE-IV (AID 607; active means well fitted activation curve with a large enough effect in the main read-out, with a control signal flat, not every such curve was filed as active; further: % of control where 0% means no effect). A digest of the protocol: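 HEK293 ACTOne cells with CNG channel (1000/well), endogenous PDE4; membrane potential dye, compounds up to 22.9 uM final. Fluorescence Ex 535/Em 590; RO 20-1724 (100 uM final) as reference.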
The target of assay [10] is Guanine nucleotide-binding protein G(i) subunit alpha-1 (Homo sapiens) (UniProt P63096). The assay is described as follows: qHTS Assay for Inhibitors of RGS12 GoLoco Motif Activity (Green Fluorophore) (AID 879).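 Further: 0% = labeled peptide with Gαi1 and full inhibition = labeled peptide alone without protein; negative values mean loss of peptide binding seen as reduced polarization.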 The method, boiled down:
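Fluorescence polarization assay: 50 nM Gαi1 with 10 nM FITC-labeled RGS12 GoLoco peptide in 10 mM Tris pH 7.5, 150 mM NaCl, 0.1 mM GDP, 0.05% NP40, 10 min at room temperature with compound.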

The nature of assay [11]: qHTS Assay for Identification of Small Molecule Agonists for Thrombopoietin (TPO) Signaling Pathway (AID 917). Further: on the % scale 0 is the no-effect control and ±100 the full control effect. The method, boiled down:
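Murine Ba/F3 cells stably expressing human TPO receptor and a Glycoprotein IIb promoter–luciferase reporter were IL-3-starved overnight, then treated with compounds plus TPO (26 pM final, its EC50) for 24 hrs at 37 C; luminescence was read.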

Assay [12] deals with Pyruvate kinase (Leishmania mexicana) (UniProt Q27686). In words: qHTS Validation Assay for Inhibitors of Leishmania Mexicana Pyruvate Kinase (AID 945).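 Further: 0% = DMSO only neutral control wells.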 The method, boiled down: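 qHTS eight-point titrations against 0.2 nM LmPYK (E451W) in imidazole buffer pH 7.2 with 0.5 mM PEP, 0.1 mM ADP; 1 h, room temperature. Readout: PKLight luminescence, normalized to neutral DMSO wells.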

In assay [13] the target is Pyruvate kinase PKM (Homo sapiens) (UniProt P14618). The assay is described as follows: qHTS Assay for Activators of Human Muscle Pyruvate Kinase (AID 954; active means well fitted curve in the direction sought with a large enough effect, not every such curve was filed as active;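 further: 0% = uninhibited enzyme and -100% = no enzyme or full thiadiazolimine inhibition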). A digest of the protocol:
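Purified human PKM2 (0.1 nM) with 0.5 mM PEP (Km) and 0.1 mM ADP in 50 mM imidazole pH 7.2, KCl, MgCl2, 1 h at room temperature; ATP formed read by coupled luciferase luminescence. Normalized to no-enzyme/110 uM thiadiazolimine inhibition; 0.3 nM enzyme column for activation.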

In assay [14] the target is Alpha-galactosidase (Coffea arabica) (UniProt Q42656). In words: Counterscreen for Glucocerebrosidase Inhibitors: qHTS Assay for Coffee Bean alpha-Galactosidase at pH 4.5 (AID 957).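 Further: plate controls were enzyme alone for no effect and no enzyme for full effect.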 A digest of the protocol: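 Coffee bean enzyme (2 nM) with 80 uM 4-methylumbelliferyl alpha-D-galactopyranoside in 50 mM citric acid, 0.005% Tween-20, pH 4.5, 20 min at room temperature; compounds 0.7 nM–77 uM. Stopped at pH 10, fluorescence 365/440 nm; AC50 from Hill fits.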

For assay [15], the target named is Alpha-galactosidase A (Homo sapiens) (UniProt P06280). The assay is described as follows: Counterscreen for Glucocerebrosidase Inhibitors: qHTS Assay for Human alpha-Galactosidase at pH 4.5 (AID 992). Further: 0% is about no effect. The method, boiled down:
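Human enzyme (2 nM) with 80 uM 4-methylumbelliferyl alpha-D-galactopyranoside in 50 mM citric acid, 0.005% Tween-20, pH 4.5, 20 min at room temperature. Compounds 0.7 nM–77 uM; fluorescence Ex 365/Em 440 after pH 10 stop; AC50 from Hill fits.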
For orientation: Counterscreens check selectivity or assay interference.

In assay [16] the target is alpha-glucosidase (Oryza sativa, rice) (UniProt Q653V4). The assay is described as follows: Counterscreen for Glucocerebrosidase Inhibitors: qHTS Assay for Rice alpha-Glucosidase at pH 5.0 (AID 997).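 Further: 0% = full activity with enzyme and -100% = basal without enzyme.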 The method, boiled down:
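Rice alpha-glucosidase (4 nM final) with 400 uM 4-methylumbelliferyl-alpha-D-glucopyranoside in citrate buffer pH 5.0, 20 min at room temperature, stopped at pH 10; fluorescence 365/440 nm, compounds 0.7 nM–77 uM, AC50 from Hill fits.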

Assay [17] deals with Alpha-galactosidase (Coffea arabica) (UniProt Q42656). The assay is described as follows: Counterscreen for Glucocerebrosidase Inhibitors: qHTS Assay for Coffee Bean alpha-Galactosidase at pH 5.9 (AID 998).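 Further: plate controls were uninhibited enzyme for no effect and no-enzyme basal signal for full effect.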 A digest of the protocol: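 Green coffee bean enzyme (2 nM) with 4-methylumbelliferyl alpha-D-galactopyranoside (80 uM) in 50 mM citric acid, 0.005% Tween-20, pH 5.9, 20 min at room temperature; compounds 0.7 nM–77 uM. Stopped at pH 10, fluorescence Ex365/Em440; Hill-fit AC50.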

A short description of assay [18]: AP1 Signaling Pathway (AID 357; active means well fitted curve in either direction with a large enough effect, not every such curve was filed as active; further: on the % scale 0 is the no-effect control and ±100 the full control effect). The following applies: ME-180 AP-1-bla reporter, EGF-induced, beta-lactamase ratio, 5 h; at 17.2 µM (top of the series) unless noted. A digest of the protocol: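 Cells are seeded overnight, exposed to compound titrations and an EC50 level of EGF for 5 hours at 37 °C, then loaded with CCF4 dye for 2.5 hours. Beta-lactamase activity under the AP-1 element is read as a blue/green ratio.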

Assay [19] is described as follows: qHTS Assay for Identification of Small Molecule Antagonists for NFkB Signaling Pathway (AID 895; active means well fitted inhibition curve with a large enough effect in the signal ratio, with a control signal flat, not every such curve was filed as active; the % refers to the signal ratio; further: on the % scale 0 is the no-effect control and ±100 the full control effect). A digest of the protocol: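 ME-180 NFkB-bla cells (beta-lactamase under NFkB response element), plated overnight, treated with compound then 10 pM TNF alpha (about EC50) for 5 hrs at 37 C. LiveBLAzer FRET read at 460/530 nm emission, 405 nm excitation.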
Assay [20] can be described thus: qHTS Assay for Identification of Small Molecule Agonists for Hypoxia Response Element Signaling Pathway (AID 914; active means well fitted activation curve with a large enough effect in the signal ratio, with a control signal flat, not every such curve was filed as active; the % refers to the signal ratio; further: % of control where 0% means no effect). The following applies: ME-180 (cervical carcinoma) HRE-bla reporter, beta-lactamase ratio, CoCl2, 17 h; activation: stronger effect = higher value. A digest of the protocol:
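Positive modulation of EC50 CoCl2-induced hypoxia response element signaling is measured in ME-180 cells with a beta-lactamase reporter. Compounds are titrated, incubation runs 17 hours, and %Activity derives from the blue/green ratio.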

For assay [21], the target named is Muscarinic acetylcholine receptor M1 (Rattus norvegicus) (UniProt P08482). The assay is described as follows: qHTS Assay for Antagonists of Acetylcholine Muscarinic M1 Receptor: Kinetic Measurement of Intracellular Calcium Response (AID 943). Further: potency means the concentration at half of the fitted maximal effect; nearly all actives have a fitted effect of over 75% in size. A digest of the protocol:
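CHO cells expressing rat M1 receptor, Fluo-4 loaded, preincubated 10 min with compound, then stimulated with EC80 carbachol (100 nM final). Kinetic calcium fluorescence over 4 min; response taken as peak over basal signal.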

The target of assay [22] is Tumor susceptibility gene 101 protein (Homo sapiens) (UniProt Q99816). The assay is described as follows: qHTS Assay for Iinhibitors of HIV-1 Budding by Blocking the Interaction of PTAP/TSG101: Hit Validation (AID 651600). Further: on the % scale 0 is the no-effect control and ±100 the full control effect; nearly all actives have a fitted effect of over 70% in size. The method, boiled down:
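Fluorescence polarization binding assay: Tsg101 binding domain (10 uM final) pre-dispensed with compounds, then FITC-labeled PTAP-motif peptide (50 nM final) added; 20 min at r.t. in HEPES pH 7.5 buffer with NaCl, Tween 20, EDTA, TCEP.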

Values without a mark were called inactive. Inconclusive results are not listed. The source made the active and inactive calls. Unless noted, the call rests on the fitted dose curve; in most records, active means well fitted curve in the direction sought with a large enough effect; inconclusive means small, poorly fitted or top-dose-only effect, or another doubt; inactive means no such curve, though single readings can be large; an effect the other way counts as inactive or inconclusive.

Sequence of Glucocorticoid receptor (Homo sapiens) (P04150 whole entry, looked up): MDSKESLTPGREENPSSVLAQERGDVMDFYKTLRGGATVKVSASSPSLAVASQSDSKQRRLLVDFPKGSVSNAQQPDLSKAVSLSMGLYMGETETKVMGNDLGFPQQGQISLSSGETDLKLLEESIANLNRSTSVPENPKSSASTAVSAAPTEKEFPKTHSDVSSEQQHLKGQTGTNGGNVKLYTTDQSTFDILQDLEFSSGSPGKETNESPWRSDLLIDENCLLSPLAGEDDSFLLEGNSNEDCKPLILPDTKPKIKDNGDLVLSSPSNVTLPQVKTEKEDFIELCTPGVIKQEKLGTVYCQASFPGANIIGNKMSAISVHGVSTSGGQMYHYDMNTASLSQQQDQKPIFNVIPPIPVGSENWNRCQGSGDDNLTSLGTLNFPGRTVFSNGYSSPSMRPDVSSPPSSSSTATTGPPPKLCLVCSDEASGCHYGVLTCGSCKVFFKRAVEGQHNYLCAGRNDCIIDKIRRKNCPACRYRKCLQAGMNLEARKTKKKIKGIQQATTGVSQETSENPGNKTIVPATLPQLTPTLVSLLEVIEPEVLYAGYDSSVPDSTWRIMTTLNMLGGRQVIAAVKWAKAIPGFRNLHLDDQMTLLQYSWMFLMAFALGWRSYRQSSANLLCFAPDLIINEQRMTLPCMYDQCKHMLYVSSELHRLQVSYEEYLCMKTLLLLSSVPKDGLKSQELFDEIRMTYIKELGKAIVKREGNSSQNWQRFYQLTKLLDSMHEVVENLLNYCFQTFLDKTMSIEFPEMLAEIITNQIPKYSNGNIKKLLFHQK
Sequence of Alpha-galactosidase A (Homo sapiens) (P06280 whole entry, looked up): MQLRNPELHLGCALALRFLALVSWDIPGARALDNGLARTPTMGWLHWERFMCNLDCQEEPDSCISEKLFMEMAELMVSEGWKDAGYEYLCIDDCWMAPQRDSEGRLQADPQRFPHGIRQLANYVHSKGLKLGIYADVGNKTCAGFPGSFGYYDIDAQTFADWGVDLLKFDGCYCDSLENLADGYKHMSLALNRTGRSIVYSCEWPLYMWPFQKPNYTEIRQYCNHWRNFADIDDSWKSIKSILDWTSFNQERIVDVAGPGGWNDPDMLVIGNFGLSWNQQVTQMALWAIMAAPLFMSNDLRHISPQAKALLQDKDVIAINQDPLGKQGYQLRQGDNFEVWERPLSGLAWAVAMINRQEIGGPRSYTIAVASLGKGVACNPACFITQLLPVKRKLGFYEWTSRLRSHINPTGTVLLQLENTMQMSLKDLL
Sequence of Alpha-galactosidase (Coffea arabica) (Q42656 whole entry, looked up): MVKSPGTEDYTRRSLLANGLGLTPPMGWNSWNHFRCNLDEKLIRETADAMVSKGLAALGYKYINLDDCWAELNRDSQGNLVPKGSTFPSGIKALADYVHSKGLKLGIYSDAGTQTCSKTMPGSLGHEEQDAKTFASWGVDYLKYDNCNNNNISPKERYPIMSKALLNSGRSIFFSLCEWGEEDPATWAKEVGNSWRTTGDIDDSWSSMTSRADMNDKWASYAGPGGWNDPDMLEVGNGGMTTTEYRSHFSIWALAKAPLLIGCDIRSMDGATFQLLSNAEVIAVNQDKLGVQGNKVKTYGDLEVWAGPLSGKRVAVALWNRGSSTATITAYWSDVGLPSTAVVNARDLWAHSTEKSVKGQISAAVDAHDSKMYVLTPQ
Sequence of Pyruvate kinase PKM (Homo sapiens) (P14618 whole entry, looked up): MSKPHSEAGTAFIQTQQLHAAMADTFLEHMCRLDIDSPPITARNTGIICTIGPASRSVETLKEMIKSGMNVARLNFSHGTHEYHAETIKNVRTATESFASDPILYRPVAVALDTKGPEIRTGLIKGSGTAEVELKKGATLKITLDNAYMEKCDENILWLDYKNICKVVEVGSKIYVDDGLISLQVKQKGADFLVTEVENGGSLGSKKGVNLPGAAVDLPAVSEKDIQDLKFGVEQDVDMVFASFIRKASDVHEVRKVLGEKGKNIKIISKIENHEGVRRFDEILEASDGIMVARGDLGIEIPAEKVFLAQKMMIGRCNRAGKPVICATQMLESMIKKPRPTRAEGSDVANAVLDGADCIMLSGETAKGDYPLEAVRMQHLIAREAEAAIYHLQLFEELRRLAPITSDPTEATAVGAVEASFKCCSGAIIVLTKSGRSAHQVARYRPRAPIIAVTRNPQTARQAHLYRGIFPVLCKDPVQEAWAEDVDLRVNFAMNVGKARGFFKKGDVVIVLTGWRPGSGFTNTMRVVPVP
Sequence of Guanine nucleotide-binding protein G(i) subunit alpha-1 (Homo sapiens) (P63096 whole entry, looked up): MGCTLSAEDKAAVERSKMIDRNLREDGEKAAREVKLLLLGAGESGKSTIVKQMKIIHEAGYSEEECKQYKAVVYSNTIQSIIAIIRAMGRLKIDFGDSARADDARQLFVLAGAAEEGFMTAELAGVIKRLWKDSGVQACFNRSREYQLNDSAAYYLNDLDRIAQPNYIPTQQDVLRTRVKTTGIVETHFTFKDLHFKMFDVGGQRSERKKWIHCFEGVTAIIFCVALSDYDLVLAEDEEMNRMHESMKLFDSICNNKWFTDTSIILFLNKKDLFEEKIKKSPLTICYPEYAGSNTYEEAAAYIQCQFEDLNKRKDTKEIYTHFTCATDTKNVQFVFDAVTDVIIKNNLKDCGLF
Sequence of Cytochrome P450 2D6 (Homo sapiens) (P10635 whole entry, looked up): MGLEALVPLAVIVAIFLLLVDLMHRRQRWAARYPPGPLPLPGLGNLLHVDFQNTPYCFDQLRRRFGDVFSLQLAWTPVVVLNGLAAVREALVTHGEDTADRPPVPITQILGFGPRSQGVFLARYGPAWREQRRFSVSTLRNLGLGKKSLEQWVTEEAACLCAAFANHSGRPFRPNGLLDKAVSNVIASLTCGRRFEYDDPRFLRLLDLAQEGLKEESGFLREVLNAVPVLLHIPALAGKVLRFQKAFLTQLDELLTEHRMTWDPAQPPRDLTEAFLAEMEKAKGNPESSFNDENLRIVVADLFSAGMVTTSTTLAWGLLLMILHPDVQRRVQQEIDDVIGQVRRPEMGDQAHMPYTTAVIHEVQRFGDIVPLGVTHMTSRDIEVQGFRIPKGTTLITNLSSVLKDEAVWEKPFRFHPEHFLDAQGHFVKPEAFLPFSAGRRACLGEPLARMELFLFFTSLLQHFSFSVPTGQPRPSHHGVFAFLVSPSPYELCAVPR
Sequence of Cytochrome P450 1A2 (Homo sapiens) (P05177 whole entry, looked up): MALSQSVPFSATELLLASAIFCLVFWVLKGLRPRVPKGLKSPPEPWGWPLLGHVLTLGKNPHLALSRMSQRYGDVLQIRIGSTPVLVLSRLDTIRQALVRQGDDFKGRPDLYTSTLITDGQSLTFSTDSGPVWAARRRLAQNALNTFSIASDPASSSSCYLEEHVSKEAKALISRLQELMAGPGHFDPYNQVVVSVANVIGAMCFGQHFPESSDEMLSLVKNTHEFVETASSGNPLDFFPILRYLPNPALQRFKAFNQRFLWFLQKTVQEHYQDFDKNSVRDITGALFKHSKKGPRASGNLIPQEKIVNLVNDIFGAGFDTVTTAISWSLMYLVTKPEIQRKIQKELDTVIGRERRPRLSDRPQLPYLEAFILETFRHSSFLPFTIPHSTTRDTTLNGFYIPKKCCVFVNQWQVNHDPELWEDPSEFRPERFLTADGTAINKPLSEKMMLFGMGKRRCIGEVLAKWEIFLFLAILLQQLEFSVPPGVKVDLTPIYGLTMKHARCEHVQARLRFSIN
Sequence of 3',5'-cyclic-AMP phosphodiesterase 4B (Homo sapiens) (Q07343 whole entry, looked up): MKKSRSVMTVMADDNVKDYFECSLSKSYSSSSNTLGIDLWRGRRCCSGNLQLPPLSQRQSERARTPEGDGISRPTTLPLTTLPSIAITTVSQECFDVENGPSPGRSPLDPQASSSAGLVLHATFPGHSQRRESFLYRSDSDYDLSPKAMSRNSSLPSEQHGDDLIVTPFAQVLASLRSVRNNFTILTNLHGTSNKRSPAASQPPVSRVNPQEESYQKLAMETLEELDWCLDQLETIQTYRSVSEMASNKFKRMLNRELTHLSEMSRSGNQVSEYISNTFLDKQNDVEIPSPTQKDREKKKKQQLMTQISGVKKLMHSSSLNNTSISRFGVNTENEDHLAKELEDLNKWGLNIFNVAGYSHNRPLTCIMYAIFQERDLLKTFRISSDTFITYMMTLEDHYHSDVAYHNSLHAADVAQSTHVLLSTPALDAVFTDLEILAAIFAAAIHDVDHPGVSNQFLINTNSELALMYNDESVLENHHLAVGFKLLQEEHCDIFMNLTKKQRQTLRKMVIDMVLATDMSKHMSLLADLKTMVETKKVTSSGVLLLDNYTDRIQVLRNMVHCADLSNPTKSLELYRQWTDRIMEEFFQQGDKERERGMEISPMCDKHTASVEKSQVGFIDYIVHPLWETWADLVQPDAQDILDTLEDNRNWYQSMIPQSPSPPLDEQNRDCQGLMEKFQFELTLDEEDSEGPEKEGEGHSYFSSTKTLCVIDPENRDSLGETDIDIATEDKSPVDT
Sequence of Cytochrome P450 2C19 (Homo sapiens) (P33261 whole entry, looked up): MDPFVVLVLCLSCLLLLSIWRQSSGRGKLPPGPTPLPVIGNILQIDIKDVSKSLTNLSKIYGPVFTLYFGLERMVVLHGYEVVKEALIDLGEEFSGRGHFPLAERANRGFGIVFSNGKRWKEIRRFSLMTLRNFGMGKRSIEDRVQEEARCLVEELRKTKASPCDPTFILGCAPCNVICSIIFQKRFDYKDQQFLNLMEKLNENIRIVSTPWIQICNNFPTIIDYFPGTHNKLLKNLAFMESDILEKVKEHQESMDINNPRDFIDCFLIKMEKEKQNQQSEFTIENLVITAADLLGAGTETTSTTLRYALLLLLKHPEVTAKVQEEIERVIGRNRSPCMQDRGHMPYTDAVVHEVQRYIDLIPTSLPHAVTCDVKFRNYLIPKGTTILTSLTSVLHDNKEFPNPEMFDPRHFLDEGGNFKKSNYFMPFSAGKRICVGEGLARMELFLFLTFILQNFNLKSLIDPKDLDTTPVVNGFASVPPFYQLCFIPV

`C/C=C1\C[C@H](C)[C@](O)(CO)C(=O)OCC2=CCN3CC[C@@H](OC1=O)[C@@H]23`: the Potency entry in assay [1], in assay [5], in [6] and in assay [7] was “inactive” throughout. Further, the Potency in assay [2] and in assay [3] was over 46 µM throughout. For the same compound, in assay [4], the result was inactive.
Take `C[C@@H]1O[C@@H](O[C@H]2C[C@@H](O)[C@]3(CO)[C@@H]4[C@@H](O)C[C@]5(C)[C@H]([C@@H]6COC(=O)C6)CC[C@@]5(O)[C@H]4CC[C@@]3(O)C2)[C@H](O)[C@H](O)[C@@H]1O`: the Potency result in assay [1], in [10] and in assay [12] was “inactive” each time. The call in [8], in assay [9], in [11], in assay [13], in assay [14] and in assay [15] was inactive. Besides, the result in [16] and in assay [17] was inactive. The Potency in [2] and in [3] was over 46 µM throughout.
`O=C1C2CCN(CC2)[C@@H]1Cc1ccc2ccccc2c1O`: the activity change, negative = inhibition in assay [18] was 6.63%. Besides, the call in assay [8] was inactive. The Potency in assay [2] was over 20.6 µM.
For `O=C1C[C@H]2OCCC=C3CN4CC[C@@]56c7ccccc7N1[C@@H]5[C@H]2[C@H]3C[C@@H]46`, the Potency result in assay [1], in assay [5], in assay [6] and in assay [7] was “inactive” in each case. Further, the Potency in assay [2] and in [3] was over 46 µM in each case. For the same compound, the call in assay [4] and in assay [9] was inactive.
For the compound `C[C@H]1CC[C@]2(NC1)O[C@@H]1C[C@@H]3[C@@H]4CC=C5C[C@H](O)CC[C@@]5(C)[C@H]4CC[C@@]3(C)[C@H]1[C@@H]2C`, the Potency entry in [1], in assay [5], in assay [6] and in assay [7] was “inactive” in each case. Moreover, the Potency in [2] and in assay [3] was over 46 µM in each case. For the same compound, the outcome in assay [4] was inactive.
As for `CCOc1ccccc1-n1c(O)c(C=Nc2c(C)n(C)n(-c3ccccc3)c2=O)c(=O)[nH]c1=O`, the activity change, negative = inhibition in [18] is -0.373%. In addition, the result in [8] was inactive. Further, the Potency in [2] was over 20.6 µM.
Turning to `C=C(C)[C@H]1Cc2c(ccc3c2O[C@H]2COc4cc(OC)c(OC)cc4[C@@H]2C3=O)O1`, the activity change, negative = inhibition in assay [18] is 7.51% [at 38 µM]. For the same compound, the compound was classed as inactive in assay [4], in [9], in assay [13], in assay [14], in assay [15] and in assay [16]. For the same compound, the call in [17] was inactive. Besides, in assay [10], the Potency entry was “inactive”. Further, in assay [7], the Potency was 2.51 µM (active).
Consider `NC(=O)c1ccc(OC[C@H](O)CN2CC=C(c3ccc(F)cc3)CC2)cc1`, for which the activity change, negative = inhibition in [18] was 18.4% [at 38 µM]. Also, the results for the Potency in assay [2] and in assay [21] were over 46 µM and 6.31 µM (active), respectively. The outcome in assay [9], in assay [13], in [14], in assay [15], in assay [16] and in assay [17] was inactive. The Potency entry in [10], in assay [19] and in assay [12] was “inactive” throughout. For the same compound, the activation in assay [20] is -0.382%.
For the compound `CN1CC=C2C(C#N)=C(N)C(C#N)(C#N)C(c3ccncc3)C2C1` (stereo not drawn), the activity change, negative = inhibition in assay [18] is 21.4%. Further, in assay [8], the outcome was inactive. In addition, the Potency in assay [2] is over 20.6 µM. Further, in assay [22], the Potency result was “inactive”.

For the origin of these results see PubChem BioAssay (NCATS).
